In PubChem BioAssay (NCI):
Compounds without any hit were thinned out: in the full panel of roughly 79,000, 15% have a hit. Unmarked numbers belong to inactive results. Active and inactive are the calls of the source. Rule as the data show it: active = growth inhibition above about 70%; inactive = the rest.

Tests used:
[1] = NCI Yeast Anticancer Drug Screen. Data for the rad50 strain (AID 155);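 also: 0% = growth of vehicle-only cultures of the same strain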; details: S. cerevisiae rad50 strain growth inhibition, active compounds read high
Outline: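 Growth of the mutant yeast was measured after compound exposure and referenced to vehicle-treated cultures.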

[2] = NCI Yeast Anticancer Drug Screen. Data for the mec2-1 strain (AID 157); details: S. cerevisiae mec2-1 strain, active compounds read high
Outline: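 Using mec2-1 yeast: add compound, measure growth, express inhibition versus vehicle-treated cultures.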

[3] = NCI Yeast Anticancer Drug Screen. Data for the sgs1 mgt1 strain (AID 161);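 also: 0% = growth of cultures given vehicle only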; details: S. cerevisiae sgs1 mgt1 strain, active compounds read high
Outline: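 This yeast growth screen uses a strain with defined DNA-repair lesions; compound-treated growth is compared with vehicle-treated growth.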

[4] = NCI Yeast Anticancer Drug Screen. Data for the cln2 rad14 strain (AID 165);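 also: 0% = growth equal to vehicle treated cultures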; details: S. cerevisiae cln2 rad14 strain, active compounds read high
Outline: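 Yeast strain cln2 rad14, bearing defects in cell cycle control and DNA repair, serves as the test system; values reflect growth inhibition compared with vehicle.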

[5] = NCI Yeast Anticancer Drug Screen. Data for the bub3 strain (AID 167); details: S. cerevisiae bub3 mutant strain, active compounds read high
Outline: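 Whole-cell yeast assay. The mutant strain was incubated with compounds, and growth inhibition was determined by comparison with vehicle-treated cells.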

[6] = NCI Yeast Anticancer Drug Screen. Data for the mlh1 rad18 strain (AID 175); details: S. cerevisiae mlh1 rad18 strain growth inhibition, active compounds read high
Outline: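 Steps: expose repair-defective yeast to compound; measure growth; express inhibition against vehicle-treated controls.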

[7] = at 5.0 µM (retest, dose inferred, filed as 0.5)
[8] = at 50.0 µM (retest, dose inferred, filed as 5.0)

Row | Structure (SMILES) | growth inhibition [1, 7] | growth inhibition [1, 8] | growth inhibition ([1]; at 50.0 µM) | growth inhibition [2, 7] | growth inhibition [2, 8] | growth inhibition ([2]; at 50.0 µM) | growth inhibition [3, 7] | growth inhibition [3, 8] | growth inhibition ([3]; at 50.0 µM) | growth inhibition [4, 7] | growth inhibition [4, 8] | growth inhibition ([4]; at 50.0 µM) | growth inhibition [5, 7] | growth inhibition [5, 8] | growth inhibition ([5]; at 50.0 µM) | growth inhibition [6, 7] | growth inhibition [6, 8] | growth inhibition ([6]; at 50.0 µM)
1 | CN(NC(=O)/C(=C/c1ccc2c(c1)OCO2)NC(=O)c1ccccc1)c1ccnc2cc(Cl)ccc12 | -7% | -10% | 89.7% (active) | -15% | -2% | 46% | -9% | -15% | 78% (active) | 22% | 11% | 55.6% | 8% | 33% | 72.2% (active) | 10% | 11% | 87.7% (active)
2 | Cc1c2ccccc2cc2c1ccc1cccc(F)c12 | 4% | 90% (active) | 84.4% (active) | 11% | 95% (active) | 48% | 1% | 87% (active) | 80.7% (active) | 8% | 93% (active) | 23.9% | 4% | 91% (active) | 79% (active) | 10% | 92% (active) | 59.1%
3 | CC(N)C1C(C)CC2C3CC=C4CC(O)CCC4(C)C3CCC21C (configuration not stated) | 50% | 85% (active) | 4.45% | 35% | 74% (active) | 25.1% | 83% (active) | -19% | 74% (active) | 49% | 86% (active) | 8.3% | 52% | 85% (active) | 84.1% (active) | 57% | 86% (active) | 53.2%
4 | N=C(N)SCc1ccc(Br)cc1 | -13% | -17% | -2.75% | -29% | -23% | 13.8% | -20% | -15% | -15.9% | -16% | -4% | 27.6% | -18% | 35% | 16.9% | -29% | 2% | 19.9%
5 | CC(NNC(=S)N1CC2CCC(CC2)C1)c1nccc2ccccc12 (configuration not stated) | 98% (active) | 96% (active) | 98.7% (active) | 98% (active) | 96% (active) | 99% (active) | 98% (active) | 96% (active) | 99% (active) | 97% (active) | 95% (active) | 98.3% (active) | 97% (active) | 94% (active) | 99% (active) | 98% (active) | 96% (active) | 99.1% (active)
6 | O=[N+]([O-])c1ccc(CN2CCN(c3nccs3)CC2)cc1 | 5% | 22% | 76.8% (active) | -3% | 11% | 51% | 1% | 61% | 77.8% (active) | -1% | 29% | 34.5% | -1% | 38% | 66.6% | 3% | 46% | 66.2%
7 | O=C(Oc1c(I)ccccc1=O)c1ccc([N+](=O)[O-])cc1 | 39% | 98% (active) | 99.2% (active) | 57% | 99% (active) | 99.3% (active) | 73% (active) | 99% (active) | 99.3% (active) | 13% | 98% (active) | 99.2% (active) | 21% | 98% (active) | 99% (active) | 94% (active) | 99% (active) | 99.5% (active)
8 | Oc1cccc(-c2nc(-c3ccccc3)c(-c3ccccc3)[nH]2)c1 | 57% | 58% | 98.5% (active) | -2% | 22% | 98.8% (active) | 29% | 69% | 53.1% | 8% | 22% | 99.2% (active) | 32% | 43% | 98.8% (active) | 29% | 43% | 98.5% (active)
9 | CC(=O)/C(=C\c1c(Cl)cccc1Cl)C(=O)CCN(C)C | 18% | 99% (active) | 75.8% (active) | 17% | 99% (active) | 70.5% (active) | 8% | 99% (active) | 81.6% (active) | 25% | 99% (active) | 41.2% | 27% | 99% (active) | 65.8% | 16% | 99% (active) | 67.9%
10 | O=C(O)/C=C/c1ccc(Cl)cc1Cl | 6% | 95% (active) | 89.5% (active) | -8% | 56% | 33.5% | 2% | 39% | 65.8% | 1% | 57% | 37.8% | 41% | 85% (active) | 74.3% (active) | 6% | 94% (active) | 92.6% (active)
11 | COc1ccc(CN2COc3c(cc(C)c4cccnc34)C2)cc1 | 14% | 92% (active) | 65% | 8% | 93% (active) | 47.5% | 23% | 92% (active) | 64.1% | 16% | 93% (active) | 39.9% | -3% | 95% (active) | 61.4% | 20% | 93% (active) | 79.9% (active)
12 | C1=C(c2ccccc2)OC(c2ccccc2)=C[P+]1(c1ccccc1)c1ccccc1 | 96% (active) | 98% (active) | 92.1% (active) | 98% (active) | 99% (active) | 90.8% (active) | 99% (active) | 99% (active) | 91% (active) | 93% (active) | 99% (active) | 86.8% (active) | 97% (active) | 99% (active) | 93% (active) | 95% (active) | 98% (active) | 92.7% (active)
13 | CCCCCCCCCCCCNCc1ccc(O)c(OC)c1 | 95% (active) | 97% (active) | 97.3% (active) | 97% (active) | 98% (active) | 97.4% (active) | 99% (active) | 97% (active) | 44.1% | 93% (active) | 97% (active) | 95.7% (active) | 96% (active) | 97% (active) | 97.8% (active) | 98% (active) | 97% (active) | 97.5% (active)
14 | O=C1NC(O)c2cccc(Cl)c2O1 (configuration not stated) | 52% | 99% (active) | 88.8% (active) | 22% | 99% (active) | 92.2% (active) | 17% | 99% (active) | 83.3% (active) | 5% | 99% (active) | 97.8% (active) | 15% | 98% (active) | 94.8% (active) | 28% | 99% (active) | 98.3% (active)
15 | CC(C)(c1cc(Br)c(O)c(Br)c1)c1cc(Br)c(O)c(Br)c1 | 76% (active) | 97% (active) | 87.2% (active) | 82% (active) | 99% (active) | 90.7% (active) | 85% (active) | 98% (active) | 87.9% (active) | 81% (active) | 99% (active) | 89.5% (active) | 88% (active) | 98% (active) | 87.5% (active) | 93% (active) | 97% (active) | 87.5% (active)
16 | C=C(CN(C)C)C(=O)c1ccccc1 | -5% | 4% | 56.6% | 8% | 41% | 65% | 8% | 17% | 56% | -26% | 12% | 9.55% | -20% | 19% | 77.7% (active) | -4% | 17% | 74.8% (active)
17 | OCCSCc1cc(Cl)cc(Cl)c1O | 7% | 76% (active) | 56% | -12% | 60% | 48.2% | -6% | 90% (active) | 78.7% (active) | -10% | 44% | 44.4% | -6% | 77% (active) | 78% (active) | 0% | 91% (active) | 78.8% (active)
18 | CCc1nc2c(O)ccc(O)c2nc1C | -137% | 33% | 72.3% (active) | -43% | -11% | 62.9% | -50% | 37% | 65% | -55% | -10% | 59.4% | -63% | 17% | 84.2% (active) | -107% | 2% | 90.3% (active)
19 | Cc1cc(NS(=O)(=O)c2ccc(N)cc2)no1.[Ag] | 99% (active) | 99% (active) | 99.4% (active) | 100% (active) | 99% (active) | 99.7% (active) | 99% (active) | 100% (active) | 99.7% (active) | 99% (active) | 99% (active) | 99.5% (active) | 99% (active) | 99% (active) | 99.7% (active) | 99% (active) | 99% (active) | 99.5% (active)
